# Experimental data: PubChem BioAssay (Tox21)
# Records with an inconclusive call do not appear. A call without a number means that no potency is given here. Active and inactive are the calls of the source. The call rests on the fitted dose curve; in most records, active means well fitted cell-killing curve with a large enough effect in the repeat runs; inconclusive means weak or mixed curves, or effect the other way; inactive means flat fitted curve, though single readings scatter.
# Experiment: qHTS assay to identify small molecule antagonists of the retinoid acid receptor (RAR) signaling pathway - cell viability counter screen (AID 1159551); further: nearly all actives have a fitted effect of over 35% in size
# Settings: C3RL4 cells viability, ATP luminescence (CellTiter-Glo), 6 h; series mostly up to 92.4 µM
# Text: U.S. Tox21 Program National Center for Advancing Translational Sciences [NCATS] NIH Chemical Genomics Center [NCGC] U.S. Environmental Protection Agency [EPA] National Institutes of Environmental Health Sciences [NIEHS] National Toxicology Program [NTP] U.S. Food and Drug Administration [FDA] Tox21 Assay Overview: All-trans Retinoic acid (atRA) is the potent natural metabolite of retinol and plays an important role in normal embryonic development and maintenance of cellular phenotype in adult animals. atRA is the activating ligand for the retinoic acid receptors (RARs) which form heterodimers with retinoid X receptors (RXRs) on the retinoic acid response element (RARE). Through activation of the RAR/RXRs nuclear receptors, atRA regulates the transcription of a large number of protein-coding genes and regulatory RNAs. Intracellular levels of atRA are controlled by the retinol signaling pathway (RSP) that regulates the biosynthesis and catabolism of atRA to maintain physiological levels. Chemicals that interfere with the RSP can cause abnormal intracellular levels of atRA and therefore are potential developmental toxicants. To assess compounds for the potential adverse effect on embryonic development through interfering with retinol signaling, a cell-based RARE luciferase reporter gene assay was used. C3RL4 cell line (OARSA/CFSAN/FDA, Laurel, MD) was used to screen Tox21 10K compound library for identifying inhibitors of the RSP. Also cytotoxicity was assessed by determining the viability of cells based on the quantitation of ATP.
# Tox21 Assay Protocol Summary: C3RL4 cells were seeded at 1,000/well in 4 uL of assay medium into white solid 1,536-well tissue culture plates (Greiner Bio-One North America Inc. Monroe, NC) using a Multidrop Combi (Thermo Scientific, Waltham, MA) dispenser. After incubation at 37 C and 5% CO2 for an overnight, 23 nL of compounds dissolved in DMSO, positive control or DMSO only were transferred by a Pintool station (Kalypsys, San Diego, CA). One ul of 1 uM (final concentration) of Retinol was added right after the compound addition by using a Flying Reagent Dispenser (FRD) (Aurora Discovery, San Diego, CA). After 6 hr incubation at 37 C and 5% CO2, 5 uL of CellTiter-Glo reagent (Promega Corporation, Madison, WI) was added to each assay plate using an FRD. Luminescence was quantified on a ViewLux plate reader (PerkinElmer, Waltham, MA) after 30 min incubation at room temperature.
# Potency means the concentration at half of the fitted maximal effect.
SMILES,Potency,"activity change, negative = cytotoxicity"
COCCCC/C(=N\OCCN)c1ccc(C(F)(F)F)cc1,inactive,–
CN(C/C=C/C#CC(C)(C)C)Cc1cccc2ccccc12,inactive,–
O=[N+]([O-])c1cc(Cl)c(Cl)c(Cl)c1Cl,inactive,–
COc1cc(-c2ccc(N=C=O)c(OC)c2)ccc1N=C=O,inactive,–
Cc1[nH]nc2c1N=C(c1ccccc1Cl)c1cc([N+](=O)[O-])ccc1N2,43.3 µM (active),–
CS(=O)(=O)CCNCc1ccc(-c2ccc3ncnc(Nc4ccc(OCc5cccc(F)c5)c(Cl)c4)c3c2)o1,inactive,–
CC(NN)c1ccccc1 (stereo not given),–,1.08% [at 19 µM] (inactive)
Cc1cc(O)c2ccccc2c1O,13.3 µM (active),–
Nc1ccccc1O,inactive,–
CCc1cc(Cc2cc(CC)cc(C(C)(C)C)c2O)c(O)c(C(C)(C)C)c1,68.6 µM (active),–
O=C(Nc1cccc([N+](=O)[O-])c1)c1cc2ccccc2cc1O,inactive,–
Nc1nc2ccccc2n1Cc1ccc(F)cc1,inactive,–
O=Cc1cc(O)ccc1Br,inactive,–
O=C(Nc1ccc(Oc2ccc(Cl)cc2)c(Cl)c1)c1cc(I)cc(I)c1O,inactive,–
CCC1=C[C@@H]2CN(C1)Cc1c([nH]c3ccccc13)[C@@](C(=O)OC)(c1cc3c(cc1OC)N(C)[C@H]1[C@@](O)(C(=O)OC)[C@H](OC(C)=O)[C@]4(CC)C=CCN5CC[C@]31[C@@H]54)C2,inactive,–
CCCCCCCCCCCCCCCS(=O)(=O)Oc1ccccc1,inactive,–
CN(C)CCCOC1(Cc2ccccc2)CCCCCC1,inactive,–
CCCCCCCCCCCCc1ccc(O)cc1,61.1 µM (active),–
CCCCCOc1ccccc1/C(=C\SC)n1ccnc1,inactive,–
O=C(c1ccc(F)cc1)C1CCN(CCn2c(=O)[nH]c3ccccc3c2=O)CC1,inactive,–

SMILES,Potency,"activity change, negative = cytotoxicity"
CN(C)[C@@H]1C(=O)C(C(N)=O)=C(O)[C@@]2(O)C(=O)C3=C(O)c4c(O)cccc4C[C@H]3C[C@@H]12,inactive,–
COc1c(C)c2c(c(O)c1C/C=C(\C)CCC(=O)O)C(=O)OC2,inactive,–
C/C=C(\C)C(=O)OCc1ccccc1,inactive,–
O=C1c2ccccc2Cc2ccccc21,inactive,–
CCc1oc2ccccc2c1C(=O)c1cc(Br)c(O)c(Br)c1,inactive,–
O=C1C=CC(=O)N1c1ccc(Cc2ccc(N3C(=O)C=CC3=O)cc2)cc1,61.1 µM (active),–
CCCCCCCCCCn1cc[n+](CCCCCCCCCC)c1C,61.2 µM (active),–
CCCCCCCCCCCCCCCC[N+](C)(C)CCN(Cc1ccc(OC)cc1)c1ncccn1,29.8 µM (active),–
CCCCCCCC/C=C\CCCCCCCCOCCO,inactive,–
CCCCCCC[N+](CC)(CC)CCCCc1ccc(Cl)cc1,inactive,–
COc1cccc2c1C(=O)c1c(O)c3c(c(O)c1C2=O)C[C@@](O)(C(=O)CO)C[C@@H]3O[C@H]1C[C@H](N)[C@H](O[C@@H]2CCCCO2)[C@H](C)O1,inactive,–
Clc1ccc2n[nH]nc2c1,inactive,–
CCN(C(=O)N(CC)c1ccccc1)c1ccccc1,inactive,–
Cc1ccc(O)c(C(C)(C)C)c1,inactive,–
CCCCC(CC)CN=C(N)NC(N)=NCCCCCCN=C(N)NC(N)=NCC(CC)CCCC (stereo not given),29.8 µM (active),–
Nc1ccc2c3c(cccc13)-c1ccccc1-2,inactive,–
CC(C)(C)CC(C)(C)c1ccc(O)c(Cc2ccc(Cl)cc2Cl)c1,26.6 µM (active),–
CCCCC(CC)COC(=O)c1ccccc1C(=O)O (stereo not given),inactive,–
O=S1(=O)CC(Cl)(Cl)C(Cl)(Cl)C1,15.4 µM (active),–
CCCCCCCCCCCCCCCC(=O)OC[C@H](O)[C@H]1OC(=O)C(O)=C1O,inactive,–
